The values below come from the supplement of paper PMC10681739.

Assay [1] concerns the target T1, ETS1 (UniProt P14921).
T1 sequence: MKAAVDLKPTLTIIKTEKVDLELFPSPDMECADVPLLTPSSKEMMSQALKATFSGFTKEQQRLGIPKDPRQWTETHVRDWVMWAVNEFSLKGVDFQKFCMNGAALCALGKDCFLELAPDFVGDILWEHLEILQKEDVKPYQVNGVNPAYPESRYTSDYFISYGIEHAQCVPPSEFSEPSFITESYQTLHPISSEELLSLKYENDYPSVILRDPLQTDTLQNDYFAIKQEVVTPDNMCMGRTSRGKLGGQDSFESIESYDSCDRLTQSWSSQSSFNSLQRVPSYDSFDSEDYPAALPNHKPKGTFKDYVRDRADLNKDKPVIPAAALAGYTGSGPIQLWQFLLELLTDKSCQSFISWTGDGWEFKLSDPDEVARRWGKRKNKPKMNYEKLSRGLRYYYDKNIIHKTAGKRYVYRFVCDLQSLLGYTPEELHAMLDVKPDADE
Kind of assay: ETS1 binding intensity (PBM fluorescence), ETS1 alone (arbitrary fluorescence units); higher = stronger binding. The note with it: ETS1 concentration 1 nM; RUNX1 concentration 0 nM.

The target in assay [2] is T1, ETS1. Kind of assay: ETS1 binding intensity (PBM fluorescence) in presence of RUNX1, normalised to ETS1-only experiment (arbitrary fluorescence units); higher = stronger binding. The note with it: ETS1 concentration 1 nM; RUNX1 concentration 25 nM.

Turning to TGGGCCAGCACGTCCGGGTGGTCAGGACGCGCGCTT, the results for the ETS1 binding intensity with ETS1 [1] and in the assay with ETS1 [2] were 458 and 451, respectively.
The corresponding values for TACCACCTCAGGATGTCTGAACCACATGCAAGCAGG are 439 and 571.
For GCTTACGTCACGTCCGGCGCCTGCGGCCCACCCCTC the same measures were 592 and 506.
For AAGTCAGAGTTTACTTCCGAACCCACAGTGCCAAGC the same measures were 423 and 486.
As to GGTTTCACTTCCTGCGTTGGGCCTTGTGGCCTCCTT, the ETS1 binding intensity in the assay with ETS1 [1] stood at 783; with ETS1 [2], 787.
The corresponding values for TTTCTTCCTGTTTGCATCACCCCAAACCCACTATCA are 514 and 469.
The corresponding values for GAGCAACCAGGAAGAGCTTTGGCTGTGGGCTAAGAT are 511 and 441.
With AACATTACGGAAGTTTCTCTACCCATGCGGTGTCTC, the ETS1 binding intensity with ETS1 [1] was found to be 521; with ETS1 [2], 683.
The corresponding values for TGGCTTCCTGTCTGTCCTTCATCAGCCCACAGAGGC are 517 and 529.
GGGCAGCATCCTGTGCCTGCTTCTCTTACCCACATC: the ETS1 binding intensity with ETS1 [1] was determined as 494; with ETS1 [2], 453.
For ACAGCGCCTCTTCCTGCTCTACCACATCTGATGTCC the same measures were 512 and 352.
The corresponding values for TGGATGGCGGCGGATACTGCCCATGCCGCAAGGCCG are 464 and 532.
In the case of GGGCCCCCGGAAAGAGCTTTGACCGCTCGAGCCTGC, the ETS1 binding intensity came out at 456 with ETS1 [1] and 489 with ETS1 [2].
For TTTCCAGAGGATGTAGCTTCTGCGGGAGAGCTTCAA the same measures were 546 and 584.
The corresponding values for ACCCAGGGGACTTCCTGGCTCAGTGCCACAACCCAG are 545 and 393.
For TGCCCCCTCCCCCTTCCGCTGTGGCCACCGGCTTTG the same measures were 764 and 780.
Regarding CTGCCTTGCTTTTCCGGTCGCCGCGGTCCTCTGCGC, the ETS1 binding intensity with ETS1 [1] amounted to 2130; in the assay with ETS1 [2] it was 2110.
The corresponding values for TCTACATCCTGCAGTTCTCCATTGTGGCCATTAGGT are 443 and 319.
The corresponding values for TGGTCCACCCGGCGGAACTCGCGGTCCCGGCAGGCA are 520 and 397.
Consider CTGCAGACAGGAGGATGTGGGCTTGCGCGCAAACAG, for which the ETS1 binding intensity stood at 675 in the assay with ETS1 [1] and 745 with ETS1 [2].
For CTCAGAGCTGCGGAAACTACAACTCCCACAAGGCTG the same measures were 738 and 633.
The corresponding values for GAGGTTGGGAAGTTCTTCCTTTGGTCTGACCACAGT are 453 and 596.
For TGTTGGCTGTCCTCCGGAAACCCGCGCCTGGGTCGC the same measures were 1820 and 1930.
Consider TTCTCTGATTTTCCTTCCGCTCCCACAGCCTCTCCC, for which the results for the ETS1 binding intensity in the assay with ETS1 [1] and with ETS1 [2] were 697 and 612, respectively.
On to CAAAGGGGAACGAGGAAACCGCCAGGGGCGGGGCGG, for which the ETS1 binding intensity in the assay with ETS1 [1] is 485; with ETS1 [2] it was 475.
For ATGCAGAAGCTACAGGAAGAAGCCGCAGGCCAAGCT the same measures were 844 and 1120.
Regarding GGCAGGAGCTTCCGGCTCAGCCCTGCGGCCTGTGCC, the ETS1 binding intensity with ETS1 [1] worked out at 498; with ETS1 [2], 768.
The corresponding values for AGGCGAAGGATGACTTCCTGCGGCACTACACAGTGT are 610 and 656.
For the sequence TAGGTTAGAATAAGAGGAAACCTCAAACCAGAACCC, the figures for the ETS1 binding intensity with ETS1 [1] and with ETS1 [2] were 579 and 991, respectively.
For GGTCCAGGAAGACGTCAAGGGCTTGGTTTTGTAAAC the same measures were 505 and 448.
For the sequence TTTACGGGATGTAGGCGGCGGCGGCGGTAGTGGTAG, the ETS1 binding intensity was found to be 701 with ETS1 [1] and 771 in the assay with ETS1 [2].
For ACGTCTTTATTTATCCTGTGGCTTCCCGACCCCCAC the same measures were 537 and 576.
The corresponding values for CTGCACAGGGAAGTGAGTGTCGAGCTCACCGCACCG are 383 and 690.
On to CAGCTTCCGGGCTAATTAGCAGTCGCGGTGTGCCGC, for which the ETS1 binding intensity turned out to be 413 in the assay with ETS1 [1] and 450 with ETS1 [2].
For TGGGAAGGGTGAGGAGGAAGCGGTGGCCTTGCTCTG the same measures were 604 and 604.
For GAGAGCTGAGCGGAAGCTCAGCTGTGGGGCTGGTTG the same measures were 1740 and 1990.
With TCGGTGAAGGACGGAAGATGATAGCCACATTTCTTC, the ETS1 binding intensity with ETS1 [1] amounted to 512; with ETS1 [2], 485.
The corresponding values for TGAAGGGACGGAAGGGACAGAACTTGCGGGAGGCAC are 497 and 416.
In the case of GCGCACACATGCTTCCTGTGGTGACTGGGCGCTTCA, the ETS1 binding intensity with ETS1 [1] amounted to 527; with ETS1 [2], 512.
The corresponding values for GCTTAGGCTCTTTCCTGTGTGGTGAGCACTAACCTC are 488 and 324.
Turning to ACCCTCTTTCCGGTGGAAAGCTGCGGCCTCCCAGAG, the ETS1 binding intensity in the assay with ETS1 [1] came out at 464; with ETS1 [2] it was 380.
For TTGGAGACACACAAAGGATGTGGGCTGTGCGTGTGT the same measures were 1380 and 1780.
Take CAAGCCACTTCCTTTCTTGCTCCCACAACCTGTGTT: the values for the ETS1 binding intensity with ETS1 [1] and with ETS1 [2] were 579 and 471, respectively.
The corresponding values for CTGAAGGCTGGGGAGGAAGTGACCGCCCTCATATGC are 2120 and 2330.
For AGCCCTCTGCAACTTCCCGGCCCCACAGCCCCACCC the same measures were 678 and 575.
The corresponding values for AACACTATTTCCTTTCTTGCTGCCCACATTTTAACA are 520 and 447.
Turning to AAAGAGAAAGGAAACAAAGTATAGCACCACAGTGAG, the ETS1 binding intensity with ETS1 [1] was found to be 475; in the assay with ETS1 [2] it was 554.
For TGATGCAGGAAGGGGTGGAGTCACCACAGGAGGTAG the same measures were 827 and 952.
For CTGCGTCCCGGAAGGAGCGAGCTTGCGGAGCGTGAA the same measures were 710 and 542.
On to TAAACCCTGCTTCCTGTCCCTGCGCCCCACAAGGAG, for which the values for the ETS1 binding intensity with ETS1 [1] and with ETS1 [2] were 1290 and 1150, respectively.
The corresponding values for CCTCCCGGCTTCCGTTCCTTGACCACCTCCTTCTCG are 560 and 501.
The corresponding values for GAGATAGTCTGGAGGGGAAGTGGTTATAAGTGATAA are 797 and 1290.
